# Measured values published in PubChem BioAssay AID1159580 (chemical genetic matrix, 2015).
# Among all 5,500 compounds or so, about 2,000 (36%) were called active. Roughly 18% stayed inconclusive and do not appear here. This is one part of the list. A number with no mark means an inactive call. Rule as the data show it: active = normalized growth mostly below about 0.91 (no sharp cut-off); inconclusive = no clear call, values can overlap the other calls; inactive = mostly above about 0.92.
# Test: chemical genetic growth profiling, strain panel (AID 1159580);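 also: tested at 20 µM; growth read once vehicle control cultures reached saturation at 30 °C; 1 = growth at the plate median or of vehicle wells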
# Details: S. cerevisiae deletion strains, growth OD
smiles,measurement,setting,value
CC1(C)CCC2(C(=O)O)CCC3(C)C(=CCC4C5(C)CCC(O)C(C)(C)C5C(O)CC43C)C2C1 (stereo not given),normalized growth,"locus YAL021C, strain ccr4, stronger effect = lower value",1
same,normalized growth,"locus YAL026C, strain drs2, stronger effect = lower value",1.04
same,normalized growth,"locus YAL030W, strain snc1, stronger effect = lower value",1.03
same,normalized growth,"locus YBL061C, strain skt5, stronger effect = lower value",1.03
same,normalized growth,"locus YBR009C, strain hhf1, stronger effect = lower value",1.02
same,normalized growth,"locus YBR023C, strain chs3, stronger effect = lower value",1.04
same,normalized growth,"locus YBR171W, strain sec66, stronger effect = lower value",1.05
same,normalized growth,"locus YBR231C, strain swc5, stronger effect = lower value",1.03
same,normalized growth,"locus YBR279W, strain paf1, stronger effect = lower value",1.03
same,normalized growth,"locus YCL011C, strain gbp2, stronger effect = lower value",1.02
same,normalized growth,"locus YCL016C, strain dcc1, stronger effect = lower value",1.01
same,normalized growth,"locus YCL069W, strain vba3, stronger effect = lower value",1.03
same,normalized growth,"locus YCR088W, strain abp1, stronger effect = lower value",1.04
same,normalized growth,"locus YDL005C, strain med2, stronger effect = lower value",0.246 (active)
same,normalized growth,"locus YDL040C, strain nat1, stronger effect = lower value",1.04
same,normalized growth,"locus YDR001C, strain nth1, stronger effect = lower value",1.03
same,normalized growth,"locus YDR069C, strain doa4, stronger effect = lower value",1.11 [resistant] (active)
same,normalized growth,"locus YDR137W, strain rgp1, stronger effect = lower value",0.871
same,normalized growth,"locus YDR159W, strain sac3, stronger effect = lower value",1.01
same,normalized growth,"locus YDR195W, strain ref2",1.06
same,normalized growth,"locus YDR297W, strain sur2, stronger effect = lower value",1.04
same,normalized growth,"locus YDR334W, strain swr1, stronger effect = lower value",1.04
same,normalized growth,"locus YDR335W, strain msn5, stronger effect = lower value",1.01
same,normalized growth,"locus YDR392W, strain spt3, stronger effect = lower value",0.966
same,normalized growth,"locus YEL003W, strain gim4, stronger effect = lower value",1.01
same,normalized growth,"locus YEL037C, strain rad23, stronger effect = lower value",1.02
same,normalized growth,"locus YER015W, strain faa2, stronger effect = lower value",1.03
same,normalized growth,"locus YER016W, strain bim1, stronger effect = lower value",1.04
same,normalized growth,"locus YER111C, strain swi4, stronger effect = lower value",1.02
same,normalized growth,"locus YER155C, strain BEM2 (second series), stronger effect = lower value",1.03
same,normalized growth,"locus YFR010W, strain ubp6, stronger effect = lower value",1.06
same,normalized growth,"locus YGL167C, strain pmr1, stronger effect = lower value",1.05
same,normalized growth,"locus YGL173C, strain kem1, stronger effect = lower value",1.03
same,normalized growth,"locus YGL227W, strain vid30, stronger effect = lower value",1.04
same,normalized growth,"locus YGL240W, strain doc1, stronger effect = lower value",0.961
same,normalized growth,"locus YGL253W, strain hxk2, stronger effect = lower value",1.04
same,normalized growth,"locus YHR013C, strain ard1, stronger effect = lower value",1.12
same,normalized growth,"locus YHR027C, strain rpn1, stronger effect = lower value",1.04
same,normalized growth,"locus YHR142W, strain chs7, stronger effect = lower value",1.02
same,normalized growth,"locus YJL092W, strain hpr5, stronger effect = lower value",1.04
same,normalized growth,"locus YJL095W, strain BCK1 (second series), stronger effect = lower value",1.05
same,normalized growth,"locus YJL115W, strain asf1, stronger effect = lower value",1.03
same,normalized growth,"locus YJL129C, strain trk1, stronger effect = lower value",0.972
same,normalized growth,"locus YJL154C, strain vps35, stronger effect = lower value",1.02
same,normalized growth,"locus YJL164C, strain tpk1, stronger effect = lower value",1.02
same,normalized growth,"locus YJL166W, strain qcr8, stronger effect = lower value",1.02
same,normalized growth,"locus YJL187C, strain SWE1, stronger effect = lower value",1.03
same,normalized growth,"locus YKL160W, strain elf1, stronger effect = lower value",1.03
same,normalized growth,"locus YKR026C, strain gcn3, stronger effect = lower value",1.05
same,normalized growth,"locus YKR091W, strain srl3, stronger effect = lower value",1.03
same,normalized growth,"locus YLL001W, strain dnm1, stronger effect = lower value",1.02
same,normalized growth,"locus YLL026W, stronger effect = lower value",1.03
same,normalized growth,"locus YLL041C, strain sdh2, stronger effect = lower value",1.05
same,normalized growth,"locus YLR027C, strain aat2, stronger effect = lower value",1.04
same,normalized growth,"locus YLR221C, strain rsa3, stronger effect = lower value",1.03
same,normalized growth,"locus YLR258W, strain gsy2, stronger effect = lower value",1.02
same,normalized growth,"locus YLR262C, strain YPT6 (second series), stronger effect = lower value",0.938
same,normalized growth,"locus YLR320W, strain mms22, stronger effect = lower value",1.02
same,normalized growth,"locus YLR342W, strain FKS1, stronger effect = lower value",1.04
same,normalized growth,"locus YLR357W, strain rsc2, stronger effect = lower value",1.01
same,normalized growth,"locus YLR370C, strain arc18, stronger effect = lower value",1.04
same,normalized growth,"locus YLR384C, strain iki3, stronger effect = lower value",1.04
same,normalized growth,"locus YML120C, strain ndi1, stronger effect = lower value",1.02
same,normalized growth,"locus YMR058W, strain fet3, stronger effect = lower value",1.01
same,normalized growth,"locus YMR125W, strain sto1, stronger effect = lower value",1.03
same,normalized growth,"locus YMR129W, stronger effect = lower value",1.03
same,normalized growth,"locus YMR205C, strain PFK2, stronger effect = lower value",1.02
same,normalized growth,"locus YMR231W, strain pep5, stronger effect = lower value",1.02
same,normalized growth,"locus YNL071W, strain lat1, stronger effect = lower value",1.05
same,normalized growth,"locus YNL209W, strain ssb2, stronger effect = lower value",1.04
same,normalized growth,"locus YNL248C, strain rpa49, stronger effect = lower value",1.01
same,normalized growth,"locus YNL322C, strain KRE1 (second series), stronger effect = lower value",1.05
same,normalized growth,"locus YNR049C, strain mso1, stronger effect = lower value",1.04
same,normalized growth,"locus YOR001W, strain rrp6, stronger effect = lower value",0.964
same,normalized growth,"locus YOR070C, strain gyp1, stronger effect = lower value",1.03
same,normalized growth,"locus YOR080W, strain dia2, stronger effect = lower value",1.04
same,normalized growth,"locus YOR083W, strain WHI5, stronger effect = lower value",1.02
same,normalized growth,"locus YOR106W, strain vam3, stronger effect = lower value",0.901
same,normalized growth,"locus YOR265W, strain rbl2, stronger effect = lower value",1.02
same,normalized growth,"locus YOR270C, strain vph1, stronger effect = lower value",0.911
same,normalized growth,"locus YOR290C, strain snf2, stronger effect = lower value",0.991
same,normalized growth,"locus YPL051W, strain arl3, stronger effect = lower value",0.992
same,normalized growth,"locus YPL078C, strain atp4, stronger effect = lower value",1.01
same,normalized growth,"locus YPL106C, strain sse1, stronger effect = lower value",1.03
same,normalized growth,"locus YPL240C, strain hsp82, stronger effect = lower value",1.03
